AC50 and outcome data for 38 compounds are collected here from PubChem BioAssay (EPA / NIEHS).

SMILES strings stand for the structures. Values joined by “and” are separate entries in the source; they are usually repeats but may differ in a detail not shown here. Equal values may be shown once. Some structures have more than one record in an assay (separate samples or runs), and their calls can disagree. Active and inactive are the calls of the source. The calls were made as follows: active = hit-call score of the fitted dose curve at least 0.9, where 1 is the maximum; inactive = score below 0.9.

Sequence of X-box-binding protein 1 (Homo sapiens) (P17861 whole entry, looked up): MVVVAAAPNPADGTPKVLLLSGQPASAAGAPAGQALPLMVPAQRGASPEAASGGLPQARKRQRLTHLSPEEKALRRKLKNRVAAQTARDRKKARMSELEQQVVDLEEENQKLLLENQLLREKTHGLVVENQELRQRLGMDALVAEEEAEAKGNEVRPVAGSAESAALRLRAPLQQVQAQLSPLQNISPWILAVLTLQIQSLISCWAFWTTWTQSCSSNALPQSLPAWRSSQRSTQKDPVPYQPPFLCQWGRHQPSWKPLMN

The experiment concerns the target X-box-binding protein 1 (Homo sapiens) (UniProt P17861). The experiment in a line: ATG_Xbp1_CIS: Attagene CIS-FACTORIAL HepG2 Assay for human X-box Binding Protein 1 (XBP1) (AID 2282972). The note with it: HepG2 XBP1 cis-element reporter, Attagene multiplex; actives raise or lower the signal. The procedure:
ATG_CIS is a cell-based, multiplexed-readout assay that uses HepG2, a human liver cell line, with measurements taken at 24 hours after chemical dosing in a 24-well plate.ATG_Xbp1_CIS is one of 52 assay component(s) measured or calculated from the ATG_CIS assay. It is designed to make measurements of mRNA induction, a form of inducible reporter, as detected with fluorescence intensity signals by Reverse transcription polymerase chain reaction (RT-PCR) and Capillary electrophoresis technology.Data from the assay component ATG_Xbp1_CIS was analyzed into 1 assay endpoint. This assay endpoint, ATG_Xbp1_CIS, was analyzed with bidirectional fitting relative to DMSO as the negative control and baseline of activity. Using a type of inducible reporter, measures of mRNA for gain or loss-of-signal activity can be used to understand the reporter gene at the transcription factor-level as they relate to the gene XBP1. Furthermore, this assay endpoint can be referred to as a primary readout, because this assay has produced multiple assay endpoints where this one serves a reporter gene function. To generalize the intended target to other relatable targets, this assay endpoint is annotated to the dna binding intended target family, where the subfamily is basic leucine zipper.
Human liver HepG2 cells are transiently transfected with multiple reporter transcription units (MRTUs) in 6-well plates using FuGene 6 reagent (Roche; 3 ml FuGene/1 mg DNA). The MRTU constructs are regulated by a cis-regulating element (promoter). […] A major difference between the CIS and TRANS system is that in CIS activities of endogenous TFs are measured, whereas the TRANS assay evaluates changes in activities of exogenous, chimeric NR-Gal4 proteins. […] At the end of 24 hour incubation, total RNA was isolated using TriZol reagent (Invitrogen). The isolated RNA is then reverse-transcribed using oligo(dT) primer and Mo-MLV reverse transcriptase (Invitrogen) with DNAse I (Ambion) treatment for 30 min. The one-tenth of the produced cDNA was amplified by PCR using Taq DNA polymerase (Invitrogen) and two reporter sequence-specific primers. The PCR products were fluorescently labeled by primer extension with 6-arboxyfluorescein (6-FAM) 5'-labeled reporter sequence-specific primer (2 min at 95 C, 20 s at 68 C and 10 min at 72 C) and these products were digested with 5U of HpaI (New England Biolabs) for 2h at 37 C. The fragments were purified using Qiaquick PCR columns (Qiagen), analyzed on an ABI 3130xL genetic analyzer (Applied Biosystems) with peak positions identified by using a set of X-rhodamine (ROX)-labeled MapMarker1000 molecular weight standards (BioVentures). The raw capillary electrophoresis data was processed using Attagraph software (Attagene).
Regarding `CCCCCCOC(=O)c1ccc(O)cc1`, the concentration at half-maximal activity (AC50) is 54.6 µM (active). Consider `NS(=O)(=O)O`, for which the outcome was inactive.

Consider `CNNCc1ccc(C(=O)NC(C)C)cc1`, for which the outcome was inactive. Still for that read-out and setting: for `C=CC(=O)OCCC(F)(F)C(F)(F)C(F)(F)C(F)(F)C(F)(F)C(F)(F)F` the value was “inactive”. For the compound `CCCCCc1ccc(O)cc1`, the compound was classed as inactive. On the same count and under the same terms, for `FC(OC(F)(F)C(F)(F)C(F)(F)F)C(F)(F)F` (stereo not given) the value was “inactive”; for `CCOC(C)=O`, “inactive”; for `O=C(C=C(O)C(F)(F)F)C(F)(F)F`, “inactive”.

Regarding `CC(C)[C@@H]1CC[C@@H](C)C[C@H]1O`, the compound was called inactive. On the same count and under the same terms, the result for `OCC1CCC(CO)CC1` (stereo not given) reads “inactive”; that for `CC(C)c1c(C(=O)Nc2ccccc2)c(-c2ccccc2)c(-c2ccc(F)cc2)n1CC[C@@H](O)C[C@@H](O)CC(=O)O`, “inactive”; that for `COc1cc(OC)nc(NC(=O)NS(=O)(=O)Nc2ccccc2C(=O)N(C)C)n1`, “inactive”.

For `CCCC=O`, the compound was called inactive. On to `c1ccc2c(c1)CCC2`, for which the call was inactive. On to `Nc1cc(Cl)c(-c2cc(Cl)c(N)cc2Cl)cc1Cl`, for which the concentration at half-maximal activity (AC50) was 11.1 µM (active). For the compound `CCCCCC(C)OC(=O)COc1ccc(Cl)c2cccnc12` (stereo not given), the compound was classed as inactive. Still for that read-out and setting: the result for `CCCCCCCCCCCC` reads “inactive”; that for `COCN(COC)c1nc(N(COC)COC)nc(N(COC)COC)n1`, “inactive”; that for `CCCCCCc1ccc(N)cc1`, “inactive”. On the same count and under the same terms, the result for `CCO[Si](CCC1CCC2OC2C1)(OCC)OCC` (stereo not given) reads “inactive”. `CCCCCCCCCCCC(=O)O`: the outcome was inactive and the AC50 is 87 µM (active).

As to `Cc1cncc(C)c1`, the result was inactive. `COc1cccc(O)c1`: the result was inactive. The same measure, in the same setting: for `CCCCCCCCCCCCCC[n+]1ccccc1` the value was “inactive”. For the compound `O=C1c2ccccc2C(=O)c2c(O)c(O)cc(O)c21`, the result was inactive. The same measure, in the same setting: the result for `NCCN` reads “inactive”.

`OCCN1CN(CCO)CN(CCO)C1`: the half-maximal activity concentration (AC50) is 164 µM (active). Consider `O=C(NO)c1ccccc1`, for which the compound was classed as inactive. On to `C=CC(=O)OCCC(F)(F)C(F)(F)C(F)(F)C(F)(F)C(F)(F)C(F)(F)C(F)(F)C(F)(F)F`, for which the result was inactive. On to `Clc1ccc(Nc2nnc(Cc3ccncc3)c3ccccc23)cc1`, for which the outcome was inactive. Still for that read-out and setting: for `Oc1cccc2c(O)cccc12` the value was “inactive”.

As for `O=C(O)C(=O)O`, the compound was called inactive. The same measure, in the same setting: the result for `FC(F)(F)N1C(F)(F)C(F)(F)OC(F)(F)C1(F)F` reads “inactive”; that for `Cc1ccc(C)c(S(=O)(=O)O)c1`, “inactive”.

`O=C(O)C(F)(F)OC(F)(F)C(F)(F)OC(F)(F)C(F)(F)OC(F)(F)C(F)(F)C(F)(F)C(F)(F)F`: the AC50 was 41.2 µM (active) and 25.4 µM (active).

As for `O=S(=O)(O)c1ccccc1`, the call was inactive. On the same count and under the same terms, the result for `Oc1c(Cl)ccc(Cl)c1Cl` reads “inactive”. Turning to `c1cnc2c(c1)ccc1cccnc12`, the compound was called inactive and the AC50 is 158 µM (active).
